Source: PubChem BioAssay AID588689 (Southern Research Specialized Biocontainment Screening …, 2011)
The whole screen tested about 340,000 compounds, of which about 1,000 (0.29%) were called active. Rule as the data show it: inconclusive = inhibition above about 29% without an active follow-up result; inactive = below that. Not all results are given here. Measured potencies and affinities stand elsewhere.

What follows are compounds tested against Genome polyprotein (Dengue virus type 2 (strain 16681-PDK53)) (UniProt P29991) (assay: flavivirus cap methylation enzyme inhibition – biochemical, confirmation dose response, primary screen (AID 588689)). Settings: Dengue-2 NS5 methyltransferase capping enzyme assay, at 25 µM, active compounds read high.
Genome polyprotein (Dengue virus type 2 (strain 16681-PDK53)), sequence (P29991 whole entry, looked up): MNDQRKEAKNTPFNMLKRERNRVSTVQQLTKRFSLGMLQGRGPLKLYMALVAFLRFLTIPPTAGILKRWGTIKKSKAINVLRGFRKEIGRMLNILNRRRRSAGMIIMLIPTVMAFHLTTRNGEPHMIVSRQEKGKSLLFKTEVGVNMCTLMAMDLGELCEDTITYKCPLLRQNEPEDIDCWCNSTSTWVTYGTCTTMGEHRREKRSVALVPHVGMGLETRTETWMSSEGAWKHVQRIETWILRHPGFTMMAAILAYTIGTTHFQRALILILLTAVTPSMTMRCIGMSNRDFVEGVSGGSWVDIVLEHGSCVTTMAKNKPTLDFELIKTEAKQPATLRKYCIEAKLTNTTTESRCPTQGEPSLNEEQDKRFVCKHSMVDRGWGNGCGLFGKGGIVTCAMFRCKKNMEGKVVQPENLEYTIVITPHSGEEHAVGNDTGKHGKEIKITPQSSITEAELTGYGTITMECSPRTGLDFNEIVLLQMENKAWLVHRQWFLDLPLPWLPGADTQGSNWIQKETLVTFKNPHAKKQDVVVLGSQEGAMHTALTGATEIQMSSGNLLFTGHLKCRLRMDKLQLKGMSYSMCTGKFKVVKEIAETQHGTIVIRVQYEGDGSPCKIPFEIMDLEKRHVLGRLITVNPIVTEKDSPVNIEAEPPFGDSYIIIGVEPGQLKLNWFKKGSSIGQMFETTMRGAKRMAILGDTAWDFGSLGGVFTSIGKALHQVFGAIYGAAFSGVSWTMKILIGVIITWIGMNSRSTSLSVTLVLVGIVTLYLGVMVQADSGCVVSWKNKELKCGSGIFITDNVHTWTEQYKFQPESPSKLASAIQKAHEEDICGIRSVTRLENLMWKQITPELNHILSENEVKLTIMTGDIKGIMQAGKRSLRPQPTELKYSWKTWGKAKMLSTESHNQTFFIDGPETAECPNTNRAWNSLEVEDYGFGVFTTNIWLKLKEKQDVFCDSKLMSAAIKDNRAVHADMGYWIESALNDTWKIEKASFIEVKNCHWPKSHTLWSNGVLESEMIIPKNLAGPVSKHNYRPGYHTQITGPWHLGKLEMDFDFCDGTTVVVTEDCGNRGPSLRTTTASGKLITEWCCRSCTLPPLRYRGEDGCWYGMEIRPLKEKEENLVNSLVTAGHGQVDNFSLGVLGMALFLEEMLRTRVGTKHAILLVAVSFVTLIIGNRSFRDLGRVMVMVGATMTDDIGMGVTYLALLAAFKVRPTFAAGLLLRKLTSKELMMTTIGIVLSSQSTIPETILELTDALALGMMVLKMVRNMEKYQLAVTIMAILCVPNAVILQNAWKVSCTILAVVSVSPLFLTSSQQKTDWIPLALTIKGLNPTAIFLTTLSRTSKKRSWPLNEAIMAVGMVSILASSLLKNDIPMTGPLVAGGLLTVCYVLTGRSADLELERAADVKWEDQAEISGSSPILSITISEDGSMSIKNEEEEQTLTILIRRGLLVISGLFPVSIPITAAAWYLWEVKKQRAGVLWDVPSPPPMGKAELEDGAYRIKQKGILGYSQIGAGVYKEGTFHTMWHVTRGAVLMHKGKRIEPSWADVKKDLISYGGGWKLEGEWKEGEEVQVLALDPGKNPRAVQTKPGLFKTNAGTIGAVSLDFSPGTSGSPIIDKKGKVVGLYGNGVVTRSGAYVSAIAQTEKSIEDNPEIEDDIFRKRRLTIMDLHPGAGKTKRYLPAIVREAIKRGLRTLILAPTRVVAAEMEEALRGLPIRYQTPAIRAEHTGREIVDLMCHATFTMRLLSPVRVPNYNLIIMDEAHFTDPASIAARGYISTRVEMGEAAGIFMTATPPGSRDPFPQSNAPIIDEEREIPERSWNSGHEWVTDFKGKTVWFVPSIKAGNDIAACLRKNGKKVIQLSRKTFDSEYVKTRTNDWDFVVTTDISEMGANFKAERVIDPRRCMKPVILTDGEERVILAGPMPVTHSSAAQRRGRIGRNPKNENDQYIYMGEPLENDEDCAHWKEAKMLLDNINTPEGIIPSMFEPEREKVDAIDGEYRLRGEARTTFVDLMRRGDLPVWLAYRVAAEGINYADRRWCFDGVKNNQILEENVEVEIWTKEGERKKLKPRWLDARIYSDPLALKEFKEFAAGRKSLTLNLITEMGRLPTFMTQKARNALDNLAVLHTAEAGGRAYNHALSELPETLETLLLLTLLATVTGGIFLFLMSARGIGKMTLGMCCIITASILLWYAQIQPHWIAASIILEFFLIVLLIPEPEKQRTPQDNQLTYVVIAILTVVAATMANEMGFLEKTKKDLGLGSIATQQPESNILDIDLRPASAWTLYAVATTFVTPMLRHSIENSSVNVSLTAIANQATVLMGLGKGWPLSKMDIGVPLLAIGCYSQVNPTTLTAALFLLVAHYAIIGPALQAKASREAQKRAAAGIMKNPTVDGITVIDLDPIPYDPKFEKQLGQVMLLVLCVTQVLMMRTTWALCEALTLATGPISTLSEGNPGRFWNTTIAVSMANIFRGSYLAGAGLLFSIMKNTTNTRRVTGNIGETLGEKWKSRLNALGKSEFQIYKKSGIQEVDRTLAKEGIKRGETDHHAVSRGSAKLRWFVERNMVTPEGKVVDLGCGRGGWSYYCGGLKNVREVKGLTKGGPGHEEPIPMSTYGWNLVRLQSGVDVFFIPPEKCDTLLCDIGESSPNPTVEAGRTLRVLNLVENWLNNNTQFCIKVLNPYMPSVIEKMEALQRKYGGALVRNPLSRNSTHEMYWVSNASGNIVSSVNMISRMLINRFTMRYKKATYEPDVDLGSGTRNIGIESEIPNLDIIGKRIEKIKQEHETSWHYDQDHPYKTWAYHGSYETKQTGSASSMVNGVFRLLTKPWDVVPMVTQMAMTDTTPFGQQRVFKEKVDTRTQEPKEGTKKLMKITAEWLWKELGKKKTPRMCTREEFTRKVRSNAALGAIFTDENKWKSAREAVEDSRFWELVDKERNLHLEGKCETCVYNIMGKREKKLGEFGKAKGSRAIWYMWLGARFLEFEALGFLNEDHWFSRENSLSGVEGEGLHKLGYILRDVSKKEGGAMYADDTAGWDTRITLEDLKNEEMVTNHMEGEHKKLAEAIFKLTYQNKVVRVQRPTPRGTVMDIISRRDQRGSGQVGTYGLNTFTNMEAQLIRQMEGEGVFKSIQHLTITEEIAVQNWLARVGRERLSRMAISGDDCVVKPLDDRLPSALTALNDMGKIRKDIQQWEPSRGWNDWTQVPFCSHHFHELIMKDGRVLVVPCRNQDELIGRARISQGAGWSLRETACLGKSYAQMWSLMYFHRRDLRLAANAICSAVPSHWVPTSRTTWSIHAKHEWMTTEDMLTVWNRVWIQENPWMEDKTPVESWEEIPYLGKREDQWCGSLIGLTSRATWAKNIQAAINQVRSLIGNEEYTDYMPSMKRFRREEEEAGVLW
In the case of COc1ccc(CNC(=O)COC(=O)C(CCSC)NC(=O)c2ccco2)cc1OC (stereo unspecified), the inhibition is reported as 0% (inactive).
In the case of O=C(c1cc(C2CC2)nn1-c1ccccc1)N1CCN(Cc2ccccc2F)CC1, the inhibition is reported as -3.6% (inactive).
In the case of Cc1cc(C(=O)COC(=O)c2n[nH]c(=O)c3ccccc23)c(C)n1C(C)C, the inhibition is reported as -4.04% (inactive).
With CCOc1ccc(N(CC(=O)NC2CCCCC2C)S(=O)(=O)c2c(C)noc2C)cc1 (stereo unspecified) the inhibition was -4.39% (inactive).
In the case of O=C1C(=NO)CCCc2ccccc21, the inhibition is reported as -3.23% (inactive).
For O=C1/C(=N\O)Cc2ccccc21, the inhibition was -5.15% (inactive).
In the case of O=C(O)CC1SC(N/N=C/c2ccc(Br)cc2)NC1=O (stereo unspecified), the inhibition is reported as 3.06% (inactive).
COc1ccc(OC)c(S(=O)(=O)N(C)CC(=O)N2CCCCC2)c1 was tested, and the inhibition was -7.78% (inactive).
For CC(C)C1C(=O)N(Cc2cn(CCC3OCCO3)nn2)CCS(=O)(=O)N1Cc1ccc(-c2ccc(Cl)c(Cl)c2)cc1 (stereo unspecified), the inhibition was -2.32% (inactive).
With Cc1c(Br)c(O)c(Br)c(O)c1/C=N/n1c(-c2ccccc2)n[nH]c1=S the inhibition was 21.5% (inactive).
For CN=c1scc(C)n1/N=C/c1cc(Br)c(O)c(Br)c1, the inhibition was -1.49% (inactive).
For Oc1c(Br)cc(Br)cc1/C=N/n1c(-c2ccccc2)n[nH]c1=S, the inhibition was -12.7% (inactive).
Oc1ccc(/C=N/n2c(-c3ccccc3)n[nH]c2=S)cc1Br was tested, and the inhibition was 13.5% (inactive).
COc1ccccc1N1C(=O)CC(N2CCN(c3ccc(F)cc3)CC2)C1=O (stereo unspecified) was tested, and the inhibition was -6.31% (inactive).
With O=C(CN(Cc1ccccc1Cl)C(=O)c1csnn1)NCc1ccc2c(c1)OCO2 the inhibition was -1.47% (inactive).
For Cc1nc2nc(-c3ccccc3)cn2nc1C, the inhibition was -1.38% (inactive).
For Cc1ccc(-c2cn3nc(C)c(C)nc3n2)cc1, the inhibition was -9.37% (inactive).
In the case of COc1ccc(C(=O)N(CC(=O)NC(C)(C)C)c2ccc3c(c2)OCCO3)cc1OC, the inhibition is reported as -3.24% (inactive).
For Cn1c(-c2ccccc2)cc(=NNS(C)(=O)=O)c2cc(S(=O)(=O)O)ccc21, the inhibition was 7.43% (inactive).
With Oc1ccc2ccccc2c1CN1CCCCC1 the inhibition was -0.78% (inactive).
In the case of Oc1ccc(CN2CCCCC2)nc1-c1ccccc1, the inhibition is reported as -3.27% (inactive).
In the case of c1ccc(-c2ccc(-c3csnn3)cc2)cc1, the inhibition is reported as 0.69% (inactive).
In the case of CCOc1ccc(S(=O)(=O)Nc2ccccc2SC)cc1, the inhibition is reported as 6.41% (inactive).
With CCOC(=O)c1ccccc1NS(=O)(=O)c1ccc(OCC)cc1 the inhibition was -6.45% (inactive).
For COc1ccc(S(=O)(=O)Nc2ccc(O)c3ccccc23)cc1, the inhibition was 70.6% (inactive).
For COc1ccc(S(=O)(=O)c2c(C)c(NS(=O)(=O)c3ccccc3)cc(C)c2O)cc1, the inhibition was -5.22% (inactive).
